Measurements as given in the supplement of paper PMC10732440.
± gives the standard deviation of the averaged measurements.

Test system: Caenorhabditis elegans N2 infected with Nematocida parisii ERTm1
Assay: progeny production relative to DMSO uninfected control; higher = more progeny despite microsporidia infection (inhibition of infection with low host toxicity)
Conditions: infection time 6 days
Procedure, shortened: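 Progeny production is reported as a percentage of spore-free vehicle wells and averaged across replicates. It was measured after bleach-synchronised wild-type C. elegans L1 larvae (100 per well) spent 6 days shaking at 21°C in K-medium with E. coli OP50, 15,000 N. parisii spores/μL and compound at 100 μM or 40 μM in 1% DMSO. Counting used Rose Bengal staining, flatbed scanning and WorMachine, and each compound and dose was tested three times.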

SMILES	progeny production (40 µM) [%]	progeny production (100 µM) [%]
C=CCN(C(=O)OCc1ccc([N+](=O)[O-])cc1)C1CCN(CC[C@](C)(CN(C)S(=O)(=O)c2ccccc2)c2ccccc2)CC1	3.88 ± 1.4	5.72 ± 2.3
O=C(CC1Sc2ncnn2C1=O)Nc1ccc(Br)cc1 (stereo not drawn)	6.82 ± 1.8	21.6 ± 10
Cc1c(F)cccc1NC(=O)Nc1ccc(Cl)c(S(=O)(=O)[C@H]2CCCNC2)c1O	8.9 ± 1.8	13 ± 5.7
CSc1ccc2c(c1)C(N1CCN(C)CC1)Cc1ccccc1S2 (stereo not drawn)	5.75 ± 2.9	13.9 ± 9
CC[C@@]1(O)C(=O)OCc2c1cc1n(c2=O)Cc2cc3c([N+](=O)[O-])cccc3nc2-1	5.77 ± 1.9	8.29 ± 3.3
O=c1cc(OCc2ccccc2)ccn1Cc1ccccc1	5.55 ± 1.6	13.9 ± 13
CCO/N=C/c1ccc(OCCCCN2CCN(c3ccncc3)C2=O)cc1	5.24 ± 4.2	9.79 ± 7.8
CC(Cc1ccccc1)C(=O)Nc1ccc(Cl)cc1C(=O)O (stereo not drawn)	7.65 ± 4.2	14.4 ± 0.88
CNc1nc(=O)[nH]cc1F	2.97 ± 1.7	12.9 ± 10
Cc1ccc(NC(=O)c2ccc(CN3CCN(C)CC3)cc2)cc1Nc1nccc(-c2cccnc2)n1	5.07 ± 2.9	9.12 ± 3.8
O=C1c2cccc3cccc(c23)C(=O)N1CC1CO1 (stereo not drawn)	7.39 ± 4.7	44.9 ± 30
N=c1n(CCN2CCCCC2)c2ccccc2n1CC(O)COc1ccc(Cl)cc1Cl (stereo not drawn)	5.53 ± 1.7	9.49 ± 8.7
O=C(NC(=O)N1CCCc2ccccc21)c1ccc(Cl)cc1Cl	3.48 ± 1.1	19.2 ± 21
Oc1ccc2[nH]c(-c3ccccc3)nc2c1	5.32 ± 3.2	11.5 ± 2.5
O=C(CCCC(F)(F)F)N1CCC(c2nc(-c3nccs3)no2)CC1	5.21 ± 1.1	8.6 ± 8.7
CC(C)Oc1ccc(-n2cnc3cc(/C=C\c4ccc(C(C)(C)O)cc4)ccc32)cc1	5 ± 1.6	10.6 ± 2
O=C(O)c1ccc(-n2nc(-c3ccccc3O)nc2-c2ccccc2O)cc1	4.83 ± 3	16.7 ± 7.4
CCC(C)NCC(O)Cn1c2ccc(Cl)cc2c2cc(Cl)ccc21 (stereo not drawn)	7.33 ± 7	6.85 ± 6.4
NNC(=O)c1ccncc1	12.3 ± 5.7	14.7 ± 5.8
CNCC(=O)OCc1cccnc1N(C)C(=O)OC(C)[n+]1cnn(C[C@](O)(c2cc(F)ccc2F)[C@@H](C)c2nc(-c3ccc(C#N)cc3)cs2)c1 (stereo partly drawn)	7.13 ± 1.5	16.8 ± 10
COC(=O)Nc1nc2c(C)cccc2[nH]1	13.8 ± 1.7	78.2 ± 11
COc1ccc(SCC(=O)N2c3ccccc3Sc3ccccc32)cc1	5.84 ± 2.3	14.1 ± 5.9
COc1ccccc1NC(=O)c1ccccc1Sc1ccc([N+](=O)[O-])cc1	6.65 ± 3.2	14.7 ± 2.9
COc1ccc(CNC(=O)C2CCN([C@H](C)c3cccc4ccccc34)CC2)cc1	4.66 ± 2.1	15.7 ± 6.6
